Source: the supplement of paper PMC8371130
Structures can show the parent of a compound that is named as a salt.

Tested on: HL-1
Test: relative cell viability (CellTiter-Glo) vs DMSO control (% of DMSO control); higher = more viable cells
Outline: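 Cell viability, normalised to vehicle-treated control cells, was read by CellTiter-Glo luminescence. For this, HL-1 mouse atrial cardiomyocytes were plated at 1000 cells per well in 384-well plates alongside compounds at 40, 200, 1000 or 5000 nM in 0.01% DMSO. After a day, plates either spent 48 h in a hypoxic workstation at 1% O2 and then 24 h reoxygenating in a normal incubator, or remained in normoxia for the same period.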

[1] = oxygen condition: hypoxia 48 h (1% O2) + reoxygenation 24 h, 40 nM
[2] = oxygen condition: hypoxia 48 h (1% O2) + reoxygenation 24 h, 200 nM
[3] = oxygen condition: hypoxia 48 h (1% O2) + reoxygenation 24 h, 1000 nM
[4] = oxygen condition: hypoxia 48 h (1% O2) + reoxygenation 24 h, 5000 nM
[5] = oxygen condition: normoxia 72 h, 40 nM
[6] = oxygen condition: normoxia 72 h, 200 nM
[7] = oxygen condition: normoxia 72 h, 1000 nM
[8] = oxygen condition: normoxia 72 h, 5000 nM

| Structure (SMILES) | relative cell viability [1] | relative cell viability [2] | relative cell viability [3] | relative cell viability [4] | relative cell viability [5] | relative cell viability [6] | relative cell viability [7] | relative cell viability [8] |
| --- | --- | --- | --- | --- | --- | --- | --- | --- |
| O=C1CCc2ccc(OCCCCN3CCN(c4cccc(Cl)c4Cl)CC3)cc2N1 [Aripiprazole] | 98.7 | 104 | 97 | 97.8 | 99 | 99.7 | 98.7 | 99.9 |
| CC1(C)[C@@H](OC(=O)CCC(=O)O)CC[C@]2(C)[C@H]3C(=O)C=C4[C@@H]5C[C@@](C)(C(=O)O)CC[C@]5(C)CC[C@@]4(C)[C@]3(C)CC[C@@H]12 [Carbenoxolone Sodium] | 94.3 | 103 | 100 | 108 | 93.6 | 102 | 102 | 107 |
| CC(=O)NS(=O)(=O)c1ccc(N)cc1 [sulfacetamide sodium] | 97.5 | 98.4 | 106 | 104 | 102 | 107 | 107 | 108 |
| CC(=O)Oc1cc2c(s1)CCN(C(C(=O)C1CC1)c1ccccc1F)C2 (stereo not given) [Prasugrel] | 115 | 104 | 106 | 110 | 106 | 105 | 122 | 120 |
| C#C[C@]1(O)CC[C@H]2[C@@H]3CCC4=CC(=O)CC[C@@H]4[C@H]3CC[C@@]21C [norethindrone] | 97.6 | 100 | 97 | 105 | 102 | 108 | 100 | 113 |
| C=CC(=O)Nc1cc(Nc2nccc(-c3cn(C)c4ccccc34)n2)c(OC)cc1N(C)CCN(C)C | 97.1 | 94.4 | 91.5 | 104 | 95.5 | 93.1 | 89.4 | 108 |
| COc1ccc(CC(C)NCC(O)c2ccc(O)c(NC=O)c2)cc1 (stereo not given) [Formoterol hemifumarate] | 100 | 98.7 | 102 | 111 | 104 | 106 | 98.9 | 106 |
| C=C1c2cccc(O)c2C(=O)C2=C(O)[C@]3(O)C(=O)C(C(N)=O)=C(O)[C@@H](N(C)C)[C@@H]3[C@@H](O)[C@H]12 [Methacycline hydrochloride] | 98.1 | 99.7 | 107 | 109 | 102 | 105 | 103 | 99.7 |
| CC#CCn1c(N2CCC[C@@H](N)C2)nc2c1c(=O)n(Cc1nc(C)c3ccccc3n1)c(=O)n2C [Linagliptin] | 96.7 | 103 | 104 | 105 | 106 | 105 | 107 | 106 |
| O=S(=O)(O)Oc1ccc(C(c2ccc(OS(=O)(=O)O)cc2)c2ccccn2)cc1 [Sodium Picosulfate] | 107 | 109 | 108 | 116 | 110 | 111 | 112 | 116 |
| COc1cc2nccc(Oc3ccc(NC(=O)C4(C(=O)Nc5ccc(F)cc5)CC4)cc3)c2cc1OC | 109 | 112 | 111 | 115 | 112 | 110 | 107 | 120 |
| CCCc1cc(=O)[nH]c(=S)[nH]1 [Propylthiouracil] | 106 | 105 | 107 | 120 | 99.3 | 108 | 107 | 110 |
| CNC(=C[N+](=O)[O-])NCCSCc1csc(CN(C)C)n1 [Nizatidine] | 108 | 104 | 106 | 95.7 | 115 | 104 | 106 | 85 |
| CCOC(=O)c1ccc(OC(=O)CCCCCNC(=N)N)cc1 [Gabexate mesylate] | 107 | 105 | 112 | 108 | 101 | 98.9 | 109 | 110 |
| CN1CCN(CCCN2c3ccccc3Sc3ccc(Cl)cc32)CC1 [Prochlorperazine Dimaleate] | 114 | 111 | 106 | 113 | 98.7 | 99.3 | 102 | 105 |
| Cc1ccc(N(CC2=NCCN2)c2cccc(O)c2)cc1 [Phentolamine mesilate] | 96.2 | 94.7 | 107 | 106 | 102 | 104 | 108 | 115 |
| CN1CC(=O)NC1=N [Creatinine] | 105 | 104 | 106 | 114 | 102 | 97.3 | 100 | 108 |
| CN1C2CCCC1CC(NC(=O)c1nn(C)c3ccccc13)C2 (stereo not given) [Granisetron HCl] | 103 | 102 | 106 | 101 | 101 | 102 | 105 | 102 |
| CC1(C)O[C@@H]2[C@@H](CO[C@@]3(COS(N)(=O)=O)OC(C)(C)O[C@@H]23)O1 [Topiramate] | 97.3 | 91.8 | 108 | 100 | 104 | 107 | 98 | 98.8 |
| C[N+](C)(C)CC(O)CC(=O)[O-] (racemic) [DL-Carnitine hydrochloride] | 100 | 95.2 | 97.2 | 107 | 104 | 102 | 103 | 91.5 |
